beta cell repl – induces beta-cell replication in MIN6 cells | proliferation, % at 10 µM | MIN6 cells proliferation, ATPlite luminescence, 48 h; cells starved in 0.2% serum; 100% = growth in 10% serum | 330,000 tested, 0.29% active;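 active means compounds whose signal lies at least 3.5 SD above the mean of all wells on their plate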;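 further: 0% = DMSO-treated cells in low-serum medium and 100% = 10% serum control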
H9c2 TAG inh – inhibitors of triacylglycerol accumulation; AID 651582; H9c2 cells, Nile Red lipid (TAG) fluorescence; cells loaded with 200 µM oleic acid; 230,000 tested, 0.66% active; inhibition, % at 12.5 µM;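 active means pattern-corrected inhibition of lipid staining of at least 50% with the nuclear-stain viability signal not falling by more than 50%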;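 further: 0% = DMSO wells and 100% = triacsin C control wells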
iPSC survival up – enhancers of human iPSC single-cell survival; hiPSC single-cell survival, ATPlite luminescence; 100% = ROCK inhibitor wells, 0% = DMSO; 360,000 tested, 0.044% active; AID 602274; survival enhancement, % at 20 µM; in the data active means survival enhancement above about 18%;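 further: cells exposed to compounds for 16 hours before the ATP read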
* hit, by the source's call; x = no result given. Most compounds without a hit are left out; they make up all but 0.71% or so of the library.

SMILES | beta cell repl | H9c2 TAG inh | iPSC survival up
CCCN1C2=C(C(=O)CC(C)(C)C2)C(c2ccc(F)cc2)C2=C1c1ccccc1C2=O (stereo unspecified) | -4 | x | 0
CCn1cc([N+](=O)[O-])c(C(=O)N2N=C(c3ccc4ccccc4c3)CC2c2cc(Br)ccc2O)n1 (stereo unspecified) | -4 | 56* | -1
COc1ccc(NC(=O)Cn2nnc(-c3ccccc3NC(=O)c3cccs3)n2)cc1 | -3 | 0 | 5
O=C1C(F)=CC(COC(c2ccccc2)(c2ccccc2)c2ccccc2)OC1n1cc(F)c(=O)[nH]c1=O (stereo unspecified) | x | 119 | -3
CN(C)S(=O)(=O)c1cccc(NC(=O)COC(=O)c2ccc3ccccc3n2)c1 | 1 | -1 | 0
CCOC1=C2[C@H](c3ccccc3F)N(S(=O)(=O)c3ccc(C)cc3)C[C@H]2n2c(=O)n(-c3ccccc3)c(=O)n2C1 | x | x | 1
O=C(N/N=C/c1cc(Cl)ccc1O)c1ccncc1 | -2 | 53* | 0
CC(=O)N(Cc1ccco1)Cc1cc2cccc(C)c2n2nnnc12 | -2 | x | x
Oc1ccc(C=NNc2ccccn2)c(O)c1 | x | 53* | -3
O=C(O)c1ccccc1C(=O)Nc1ccc(Oc2ccccc2)cc1 | -1 | 1 | -1
O=C(NCc1ccncc1)[C@@H]1CCCN1C(=O)[C@@H]1CCCN1C(=O)c1cccc2ccccc12 | x | x | -1
Nc1ncnc2c1ncn2[C@@H]1O[C@H](C(=O)NCc2ccc(OC(F)(F)F)cc2)[C@@H](O)[C@H]1O | x | x | 2
O=C(Cn1ncc(Cl)c(Cl)c1=O)NC(=O)NC1CCCCC1 | -6 | 56* | -4
Cc1ccc(C(=O)NCCN(C)C)c(C)c1 | 2 | 2 | -4
COc1ccc(-c2ccc(C(=O)Nc3ccc(C(C)C)cc3)c3occc23)c(C)c1 | x | 12 | -1
O=C1NC[C@H](CCCCN2C[C@H](Cc3ccccc3)N(CCC3CCCCC3)C(=O)C2=O)N(Cc2ccccc2)C1=O | x | x | 0
Cc1ccc(S(=O)(=O)NCc2ccccc2)cc1C(=O)NCC(=O)Nc1c(C)cccc1C | x | 10 | 2
Cc1ccc(NC(=O)C(=Cc2ccc(C(=O)O)cc2)C(=O)Nc2ccc(C)cc2C)c(C)c1 | -6 | 56* | -1
COc1ccc(OC)c(CN2CCN(C(=O)c3cccc(S(=O)(=O)N(C)c4ccccc4)c3)CC2)c1 | x | -9 | -2
CCCn1c(SCC(=O)Nc2ccc(S(=O)(=O)N3CCOCC3)cc2)n[nH]c1=O | x | 10 | 0
CCN1C/C(=C\c2cccc([N+](=O)[O-])c2)C(=O)/C(=C/c2cccc([N+](=O)[O-])c2)C1 | x | x | 56*
COc1cc(OC)c2ccc(=O)oc2c1C(CCN1CCCC(C)C1)c1ccc(N(C)C)cc1 (stereo unspecified) | -4 | -4 | -1
CCCC1=Nc2cc(C(=O)NCCCOCC)ccc2Sc2ccccc21 | -6 | 79* | -4
N=c1n(Cc2ccc(Cl)cc2)c2ccccc2n1CC(O)COc1ccccc1 (stereo unspecified) | -6 | 73* | -3
COc1ccc(-n2nc(C(=O)NCc3ccco3)c3c4ccccc4n(C)c3c2=O)cc1 | 1 | x | 0
SMILES | beta cell repl | H9c2 TAG inh | iPSC survival up
C=CCNC(=S)NNC(=O)c1csc(C)c1CC | 0 | x | 2
S=C(NCCCCN(Cc1ccc(Cl)cc1)c1ccc(Br)cn1)NCCCc1cnc[nH]1 | x | -14 | -3
COc1cc(OC)cc(-c2sc3ccc(OC)cc3c2C#CC2(N)CCCCC2)c1 | -6 | 9 | 2
CCOC(=O)[C@]12CCC=C1N(Cc1ccc3c(c1)OCO3)C(=O)[C@H](CC(=O)N1CCC(c3ccccc3)CC1)C2 | x | x | 0
O=C(NCc1ccccc1)c1ccc(-c2cn[nH]c2)c2ccoc12 | x | 63 | 107*
CC(C)(C)N(Cc1ccc2c(c1)OCO2)C(=O)/C=C\S(=O)c1ccccc1 (stereo unspecified) | x | 83* | -3
COc1ccc2c(c1)c1ccc3c(c1n2C)C(=O)C=CC3=O | -6 | x | 28*
COc1ccc(S(=O)(=O)N2CCC[C@H]2C(=O)N2CCC[C@H]2C(=O)NCc2ccncc2)cc1C | x | x | -1
O=C(CCl)N=c1sccn1Cc1cccc2ccccc12 | x | 62* | -2
Cc1nc2nc(C)c(C)nc2nc1C | x | 2 | 0
Cc1cc(C)c(S(=O)(=O)Nc2ccc3c4c(cccc24)CC3)c(C)c1 | -6 | 58* | -4
COCOCCn1cc(CN2CCS(=O)(=O)N(Cc3ccc(-c4ccccc4)cc3)C(C(C)C)C2=O)nn1 (stereo unspecified) | x | 15 | 2
Nc1nc(CCl)nc(N(c2ccccc2)c2ccccc2)n1 | -3 | 80* | 3
COC(=O)c1ccc(C(=O)OC)c(NC(=O)Cc2cccs2)c1 | x | 8 | -1
Nc1nc(CCl)nc(Nc2ccc3ccccc3c2)n1 | x | 79* | 0
Cc1cc(C)nc(S/C=C/C(=O)c2ccccc2F)n1 | -4 | 75* | -1
Cc1ccc([C@@H]2C[C@H]3[C@@H](CN2S(=O)(=O)c2ccc(Cl)cc2)C(=O)C[C@@H](c2ccc(C)cc2)N3S(=O)(=O)c2ccc(Cl)cc2)cc1 | x | 2 | 28*
Nc1nn(-c2ccccc2)c(N)c1N=Nc1ccc2c(c1)OCO2 | 0 | x | -3
O=C(NC1CCCC1)C(c1c[nH]c2ccccc12)N(C(=O)Cn1nnc(-c2ccc(Cl)cc2)n1)c1ccccc1 (stereo unspecified) | -5 | 77* | 2
Cc1nn(-c2ccccc2)c(=O)c2ccccc12 | -3 | 7 | 0
CCCCCCC[C@@H](C/C=C/CCC(=O)N(C)C/C(=C/Cl)C/C(=C\C(=O)N1CC(OC)=CC1=O)OC)OC | -5 | 9 | 35*
NC(=O)c1ccc(NC(=O)CCC(=O)c2cccs2)cc1 | 0 | x | 62*
O=C(NCc1ccncc1)C1Cc2c(-c3ccccc3Oc3ccccc3)ccnc2O1 (stereo unspecified) | x | -16 | 2
Oc1cccc(C=NNc2ccccn2)c1 | x | -17 | -2
Cc1ccc(CNC(=O)c2ccc(N3CCC4(CC3)CC(c3ccccc3)=NO4)c(NC(=O)c3cccc(C)c3)c2)cc1 | -6 | 30 | 1
SMILES | beta cell repl | H9c2 TAG inh | iPSC survival up
Cc1ccc2c(c1)cc(CN(CCc1ccccc1)C(=O)N1CCOCC1)c1nnnn12 | -1 | 17 | 4
CC1(C)OC(=O)C2=C(C[C@@H](C3CCCCC3)O[C@H]2c2ccc(Cl)cc2)O1 | x | x | 0
Cn1ncc2c(O/N=C(\N)c3ccc(C(C)(C)C)cc3)ncnc21 | -4 | 86* | 0
CNc1ncc(C(=O)c2ccc(F)cc2)s1 | 10* | -9 | -2
Cc1ccc(S(=O)(=O)N2CCN(c3nc(-c4cccs4)nc4ccccc34)CC2)cc1 | x | 24 | -1
Cc1cc(=O)n(CCO)c(O)c1C#N | 0 | -2 | -1
Cn1nc(C2CC2)cc1NC(=O)C1(C)CCN1C(=O)Cc1ccc(-c2ccccc2)cc1 (stereo unspecified) | x | -7 | -1
O=C(NCC1CCOCC1)c1ccc(-c2ccc(F)c(F)c2)c2ccoc12 | x | -39 | -1
CC(=O)Nc1ccc(CNc2nc3cc(-c4ccsc4)sc3c(=O)n2C)cc1 | x | -4 | 1
O=C1/C(=N\S(=O)(=O)c2cccs2)C([n+]2cccc(Cc3ccccc3)c2)=C([O-])c2ccccc21 | -4 | 73* | 0
CN(C)CCNCCCNc1c2ccccc2nc2cccc([N+](=O)[O-])c12 | x | 3 | -4
O=C(O)CCC(=O)Nc1ccc(-c2nc3ccc(C(=O)c4ccccc4)cc3[nH]2)cc1 | -2 | 0 | 0
Cc1noc(C)c1-c1ccc(C(=O)Nc2cccc(C(F)(F)F)c2)c2occc12 | x | 9 | 0
